From PubChem
Six1-Eya2 inh – inhibitors of human Six1/Eya2 interaction; AlphaScreen GST-Six1/His-Eya2 binding, biochemical; stronger effect = lower value; 360,000 tested, 0.56% active; Q15475+O00167; activity change, % (no concentration beside the values)
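Homogeneous AlphaScreen proximity assay pairing GST-Six1 with His-tagged Eya2 (added as 5X mix: 250 nM and 500 nM) in 50 mM Tris pH 8.0, 300 mM NaCl, 1 mM TCEP. Glutathione donor and nickel acceptor beads; 1 h, 37 °C, dark.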
JMJD2E inh – inhibitors of human JMJD2E histone demethylase | Potency, µM (highest dose often 57.1 µM), without a hit: at the top dose activity change, negative = inhibition, hits mostly inhibitors | B2RXH2 | JMJD2E catalytic domain, FDH-coupled NADH fluorescence (FDH is formaldehyde dehydrogenase) | 230,000 tested, 1.6% active; active = well fitted inhibition curve with a large enough effect, not every such curve was filed as active; inconclusive = small, poorly fitted or top-dose-only effect, or another doubt; inactive = no such curve, though single readings can be large or run the other way;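 also: potency is read from the fitted curve at half-maximal effect; 0% = wells with enzyme and -100% = buffer wells without enzyme; nearly all actives have a fitted effect of over 50% in size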
L3MBTL1 block – L3MBTL1 (human) inhibition. 230,000 tested, 0.66% active. AlphaScreen L3MBTL1–H3K9me1 peptide binding. Q9Y468. AID 485360. Potency, µM (doses to about 57.1 µM), for the others: top-dose activity, negative = inhibition, hits mostly inhibitors; active = well fitted inhibition curve with a large enough effect; inconclusive = small, poorly fitted or top-dose-only effect; inactive = no such curve, though single readings can be large or run the other way; also: potency is read from the fitted curve at half-maximal effect; nearly all actives have a fitted effect of over 60% in size
Target sequence (Q9Y468 whole entry, looked up): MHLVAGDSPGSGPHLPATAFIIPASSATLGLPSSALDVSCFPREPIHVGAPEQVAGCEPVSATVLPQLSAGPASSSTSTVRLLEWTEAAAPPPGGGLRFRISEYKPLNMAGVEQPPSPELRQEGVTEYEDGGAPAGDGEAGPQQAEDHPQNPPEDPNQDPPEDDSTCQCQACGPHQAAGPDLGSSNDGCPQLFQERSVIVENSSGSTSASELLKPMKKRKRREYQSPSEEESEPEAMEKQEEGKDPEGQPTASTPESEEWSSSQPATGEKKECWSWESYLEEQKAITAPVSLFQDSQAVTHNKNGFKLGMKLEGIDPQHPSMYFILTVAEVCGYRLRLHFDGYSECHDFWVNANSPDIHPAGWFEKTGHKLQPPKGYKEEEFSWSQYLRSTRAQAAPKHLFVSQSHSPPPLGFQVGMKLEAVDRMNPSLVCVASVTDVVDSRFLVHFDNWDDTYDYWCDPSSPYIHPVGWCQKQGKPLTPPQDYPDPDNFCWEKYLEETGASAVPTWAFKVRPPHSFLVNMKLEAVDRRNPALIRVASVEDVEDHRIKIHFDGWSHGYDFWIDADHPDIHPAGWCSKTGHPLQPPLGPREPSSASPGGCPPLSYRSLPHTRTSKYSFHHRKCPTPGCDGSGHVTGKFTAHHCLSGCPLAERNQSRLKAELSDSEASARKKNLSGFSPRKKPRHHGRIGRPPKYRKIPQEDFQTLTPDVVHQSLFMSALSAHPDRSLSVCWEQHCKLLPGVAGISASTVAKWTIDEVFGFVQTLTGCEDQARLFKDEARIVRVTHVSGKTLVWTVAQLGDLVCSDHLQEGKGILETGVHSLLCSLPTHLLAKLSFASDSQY
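L3MBTL1 (50 nM) pre-complexed 30 min with biotinylated H3(1-15)K9me1 peptide (75 nM), then compounds added for 30 min at room temperature; AlphaScreen streptavidin donor/nickel chelate acceptor beads (10 ug/mL final) read after 30 min dark incubation.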
CtBP-E1A blk – blocks the CtBP interaction with E1A; activity change, % (concentration not given with the values); AlphaScreen GST-E1A/His-CtBP binding, 1536-well; stronger effect = lower value; AID 651724; 340,000 tested, 0.49% active
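In 5 uL wells, 23 nL compound meets equimolar GST-E1A and His-CtBP (5X stock 125 nM each) for 2 h, 37 °C. Beads (5X, 50 ug/mL) then 1 h, 37 °C, dark.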
* = called active by the depositor; ? = inconclusive; . = no result shown; [ ] = remark or other dose. Only a selection was taken, and hits are over-represented in it overall. Rule as the data show it, unless noted: active = activity change below about -65%; inconclusive = mostly about -30% to -63%; inactive = weaker than that. Unless noted, % is scaled to controls: 0 for no effect and ±100 for the full control effect.

SMILES	Six1-Eya2 inh	JMJD2E inh	L3MBTL1 block	CtBP-E1A blk
COc1ccc(C(=O)OCC(=O)c2cc(OC)ccc2OC)c(OC)c1	-3	-12%	-1%	4
Cc1c(Br)c(O)c(Br)c2sc(=O)oc12	?	32µM*	35µM*	-10
Oc1ccccc1/C=N/Nc1nc2ccccc2o1	-72*	28µM*	-11%	-77*
NC(=S)NN=Cc1nccc2c(C(F)(F)C(F)(F)C(F)(F)F)cccc12	-19	.	.	16
Cc1[nH]c2ccc3ncccc3c2c1C	-13	2%	-21%	-7
CCCN(Cc1ccccc1)C(=S)NC(=O)c1ccccc1[N+](=O)[O-]	0	1%	-13%	0
CCC1=C2CC[C@H]3C(=O)N(CC)C(=O)[C@H]3[C@H]2[C@@]2(Cc3ccccc3)C(=NCC3CC3)OC(=O)N2C1=O	.	1%	.	.
CCOc1ccc(CCNC(=O)C(O)c2ccccc2)cc1 (stereo not drawn)	5	8%	6%	8
Cc1nc(Cl)cc(N/N=C/c2ccc(O)cc2O)n1	-67*	.	-17%	-81*
NC(c1csc(NC(=O)Nc2ccc(OC(F)(F)F)cc2)n1)C1CCCCC1 (stereo not drawn)	4	.	.	0
COc1cnc(-c2ccccn2)nc1Sc1ccc(Cl)cc1	-7	2%	-9%	-10
Cc1ccc(C2OCC3(CO2)COC(c2ccc(C)cc2)OC3)cc1 (stereo not drawn)	10	2%	3%	0
c1ccc(N2CCN(c3nc(-c4ccccn4)nc4ccccc34)CC2)cc1	-67*	-4%	?	-71*
O=C(N/N=C/c1cc([N+](=O)[O-])ccc1O)C1CC1	-85*	28µM*	12%	-26
COC(=O)/C=C/c1ccccc1CN1[C@@H](CC(=O)OC)c2ccccc2S1(=O)=O	-24	.	5%	-83*
CCNc1nc(NCC)n2c(SCC(=O)Nc3ccc(C)c(C)c3)nnc2n1	-4	.	28µM*	-4
Nc1ccc2c(c1)C/C(=C/c1ccco1)C2=O	-3	?	28µM*	6
NC(c1ccccc1)c1csc(Nc2ccc(C(=O)NCCCO)cn2)n1 (stereo not drawn)	-83*	.	.	-85*
c1ccc2sc(SN3CCOCC3)nc2c1	7	13µM*	6%	-4
O=C(CNC(=O)c1ccco1)Nc1ccc(F)cc1	2	-2%	7%	-96*
O=[N+]([O-])c1cc(Cl)c2cccnc2c1O	-81*	13µM*	32µM*	-91*
O=C(Oc1cccc2cccnc12)c1cccc(N2C(=O)C3C4CCC(C4)C3C2=O)c1 (stereo not drawn)	-87*	?	?	-12
Oc1cc(Nc2cccnc2)cc2cccnc12	.	.	32µM*	.
COC(=O)C1=C(C(=O)OC)[C@@H]2N(Cc3ccccc3)c3ccccc3[C@@]23C[C@@H](C(=O)OC)N(S(=O)(=O)c2ccc(C#N)cc2)C3=N1	.	-9%[11.4 µM]	.	.
COc1ccc(-c2nn(-c3ccccc3)cc2/C=N/NC(=O)c2ccc3c(c2)OCO3)cc1	.	?	-6%	.
SMILES	Six1-Eya2 inh	JMJD2E inh	L3MBTL1 block	CtBP-E1A blk
Nc1nc(=S)c2ncn(C3OC(CO)C(O)C3O)c2[nH]1 (stereo not drawn)	?	?	25µM*	?
Cc1ccc(S(C)(=O)=O)cc1C(=O)OCC(=O)N(Cc1ccccc1)Cc1ccccc1	-7	.	2%	.
OCCN(Cc1cccnc1)Cc1ccccn1	-89*	.	.	3
CCOC(=O)C(C(C)=O)c1c(Br)c(O)c(O)c2c(C(=O)c3ccc(C)cc3)coc12 (stereo not drawn)	?	25µM*	-23%	?
Cc1ccc2c(c1)N(CC(=O)NCCCN1CCOCC1)C(=O)C(C(C)C)O2 (stereo not drawn)	-3	.	3%	-3
CCCCN(C(=O)C(C)Oc1ccc(Br)cc1)c1c(N)n(CC(C)C)c(=O)[nH]c1=O (stereo not drawn)	10	.	33%	-6
CCCn1c(C)nc2c(NCCCN(CC)CC)nc(C)nc21	.	9%	.	.
N=C1/C(=C/c2ccco2)C(=O)N=C2SC(CC(=O)N3CCCC3)=NN12	-4	.	.	-2
CC(Oc1ccc(F)cc1)C(=O)Oc1ccc(N(C)S(=O)(=O)c2ccccc2)cc1 (stereo not drawn)	-2	.	10%	0
CCCCC[C@H](O)/C=C/[C@@H]1[C@@H](C/C=C\CCCC(=O)O)[C@H](O)C[C@H]1O	.	-3%	.	.
COC(=O)[C@@]1(Cc2ccccc2)[C@H]2c3cc(C(=O)N4CCCC4)n(CC4CC4)c3C[C@H]2CN1C(=O)c1ccccc1	.	1%	.	.
CC(C)C[C@@H](CC(=O)N[C@H](CC(=O)N[C@@H]1CCNC[C@H]1C(=O)N[C@H](CC(=O)N[C@@H](CCC(=O)O)CC(=O)O)CC(C)C)C(C)C)NC(=O)[C@@H]1CCCC[C@H]1N	.	-24%	.	.
Oc1ccc(/C=N/n2c(-c3ccco3)csc2=Nc2cccnc2)c(O)c1	-93*	-14%	-8%	-93*
C(=C\c1ccc2ccccc2n1)/c1ccccc1	3	?	.	.
CC1(C)CC(=O)C(C=Nc2ccc(C(=O)c3ccccc3)cc2N=CC2=C(O)CC(C)(C)CC2=O)=C(O)C1	10	20µM*	?	-7
O=C(N/N=C/c1cccc(O)c1)c1ccc2c(c1)OCCO2	2	.	.	.
COc1ccc(-c2nc3c(c4c2C[C@H](c2ccccc2)OC4)CN(S(=O)(=O)c2ccc4c(c2)OCCN4C)CC3)c(C)c1	.	-4%[11.4 µM]	.	.
O=C(O)c1ccccn1	?	.	14µM*	-66*
COc1ccc(C(=O)NC(=S)NNC(=O)c2ccc3ccccc3n2)cc1	-86*	-4%	?	-82*
NC(=S)N/N=C/c1ccccc1O	-87*	?	?	-68*
C=CCn1c(SCC(=O)NCc2ccccc2)nnc1-c1ccccc1O	-2	-3%	1%	4
Cc1ccc(/C=C/C(=O)c2ccccc(=O)c2O)cc1C	-16	28µM*	-14%	-1
O=C(CNc1cccc2ccccc12)N/N=C/c1cccc(Oc2ccccc2)c1	-20	28µM*	-8%	.
CNC(=S)N/N=C/c1ccc(-c2cccc(C(=O)O)c2)o1	-10	?	.	-11
COc1ccc(OC)c(/C=C/C(=O)OCC(=O)N2CCCCC2)c1	-15	.	10%	-77*
O=C(CNC(=O)c1ccc2c(c1)OCCO2)N/N=C/c1ccc(O)cc1O	-77*	13µM*	-4%	-90*
CCCn1c(CCC(=O)Nc2ccccc2Cc2ccccc2)nc2cc(S(=O)(=O)N3CCOCC3)ccc21	1	10%	.	-6
O=C(Nc1nc2ccccc2[nH]1)c1ccc(Cl)c(S(=O)(=O)N2CCCC2)c1	?	2%	.	-73*
CCOC(=O)c1c(-c2cccc3ccccc23)csc1NC(=O)C1C2CCC(O2)C1C(=O)O (stereo not drawn)	-5	?	-5%	4
CCn1ccnc1CN(C)Cc1nc(CCC(C)C)no1	-2	-6%	-7%	9
